# From PubChem BioAssay (NCATS)
# Records with an inconclusive call do not appear. A call without a number means that no potency is given here. A number with no mark means an inactive call. Calls of active or inactive are those of the source. The call rests on the fitted dose curve; in most records, active means well fitted curve in the direction sought with a large enough effect; inconclusive means small, poorly fitted or top-dose-only effect, or another doubt; inactive means no such curve, though single readings can be large; an effect the other way counts as inactive or inconclusive.
# Assays:
# [1] = Primary qHTS for inhibitors of nuclear receptor binding SET domain protein 2 (NSD2) in an isogenic RCH-ACV NSD2 p.E1099K mutant (9B) (AID 1645876)
# [2] = Primary qHTS for inhibitors of nuclear receptor binding SET domain protein 2 (NSD2) in an RCH-ACV wild type WT cells (2C) (AID 1645877)
# Further: nearly all actives have a fitted effect of over 70% in size.
structure (smiles),measurement,setting,value
CC(=O)OC[C@@]12[C@H](O)C[C@]3(C)C(=CCC4[C@@]5(C)CC[C@H](O[C@@H]6O[C@H](C(=O)O)[C@@H](O[C@@H]7O[C@H](CO)[C@@H](O)[C@H](O)[C@H]7O)[C@H](O)[C@H]6O[C@@H]6O[C@H](CO)[C@@H](O)[C@H](O)[C@H]6O)[C@](C)(CO)C5CC[C@]43C)[C@@H]1CC(C)(C)[C@@H](OC(C)=O)[C@@H]2O (some centres undefined),"activity change, negative = viability loss",[1],3.64% [at 9.23 µM]
same,outcome,[2],inactive [at 9.23 µM]
CC(C)CC1(C(=O)OCc2ccc(O[C@@H]3O[C@H](CO)[C@@H](O)[C@H](O)[C@H]3O)cc2)CC(=O)OC(C(=O)O)CC(=O)OCC2OC(O1)C(OC(=O)/C=C/c1ccc(O)cc1)C(O)C2O (some centres undefined),"activity change, negative = viability loss",[1],1.01% [at 9.23 µM]
same,"activity change, negative = cell killing",[2],0.208% [at 9.23 µM]
CC1(C)CC[C@]2(C(=O)O[C@@H]3O[C@H](CO)[C@@H](O)[C@H](O)[C@H]3O)CC[C@]3(C)C(=CCC4[C@@]5(C)C[C@@H](O)[C@H](O)[C@@](C)(CO)C5CC[C@]43C)C2C1 (some centres undefined),Potency,[1],inactive
same,Potency,[2],inactive
OCC1OC(Oc2cc(O)c3c(c2)OC(c2ccc(O)cc2)C(O)C3)C(O)C1O (centres undefined),Potency,[1],inactive
same,Potency,[2],inactive
CN1C(=O)N[C@@H](Cc2c[nH]c3c(Cl)cccc23)C1=O,Potency,[1],inactive
same,Potency,[2],inactive
C[C@@H]1O[C@@H](O[C@@H]2[C@@H](O)[C@H](O[C@@H]3[C@@H](O)[C@@H](O)[C@H](O[C@H]4[C@H](OC(=O)[C@]56CCC(C)(C)C[C@H]5C5=CCC7[C@@]8(C)C[C@H](O)[C@H](O[C@@H]9O[C@H](C(=O)O)[C@@H](O)[C@H](O)[C@H]9O)[C@@](C)(CO)C8[C@H](O)C[C@@]7(C)[C@]5(C)CC6)OC[C@H](O)[C@@H]4O)O[C@H]3C)OC[C@H]2O)[C@H](O)[C@H](O)[C@H]1O (some centres undefined),"activity change, negative = viability loss",[1],-7.76% [at 9.23 µM]
same,"activity change, negative = cell killing",[2],-21.5% [at 9.23 µM]
CC(/C=C/C1(O)C(C)CC(O)CC1(C)C)OC1OC(CO)C(O)C(O)C1O (centres undefined),Potency,[1],inactive
same,Potency,[2],inactive
C/C(=C/CCC(CO)C1CCC2(C)C3CCC4C(C)(C)C(OC5OC(CO)C(O)C(O)C5O)CC(O)C45CC35CCC12C)COC1OC(CO)C(O)C(O)C1O (centres undefined),Potency,[1],inactive
same,Potency,[2],inactive
COc1c2c(c(C)c3c1C(=O)OC3)O[C@@]1(C)C[C@@H](O)[C@]34O[C@](OC)(CC[C@]3(C)[C@H]1C2)OC4(C)C,Potency,[1],inactive
same,Potency,[2],inactive
C=C(C(=O)O)C1CCC(C)C2CCC(=O)OC2(C)C1 (centres undefined),Potency,[1],inactive
same,Potency,[2],inactive
COc1ccc2c(c1O)OC[C@H]1c3ccc(O)cc3O[C@@H]21,Potency,[1],inactive
same,Potency,[2],inactive
CC(=O)N(O)CCCCCN1C(=O)CCC1=O,Potency,[1],inactive
same,Potency,[2],inactive
